Source: PubChem BioAssay (NCATS)
Inconclusive results are not listed. Entries that show only a call come without a potency. The source made the active and inactive calls. The call rests on the fitted dose curve; in most records, active means well fitted inhibition curve with a large enough effect; inconclusive means small, poorly fitted or top-dose-only effect; inactive means flat fitted curve, though single readings scatter. Peptide text beside a SMILES is read from it.

Each compound was assayed on CRL-7250 (assay: qHTS assay to identify novel small-molecules to repurpose for Merkel cell carcinoma treatment (AID 1296009; further: nearly all actives have a fitted effect of over 60% in size)). Conditions: MCC and control cell lines, CellTiter-Glo viability, 72 h; series mostly up to 92 µM.
Summary of the method: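 Dose-response viability screen; 72 hr exposure at 37 degree celsius; CellTiter-Glo added, 10 min room temperature, luminescence read; RLUs scaled between no-cell and DMSO wells.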

| Structure (SMILES) | Potency | outcome |
| --- | --- | --- |
| COc1ccc(CNC(=O)c2cc(-c3cncc(C)c3)ncc2-c2nccs2)nc1OC | inactive |  |
| CCc1nn(CCO)c(CC)c1Oc1cc(C#N)cc(C#N)c1 | inactive |  |
| C#Cc1cnc2[nH]c(=O)n(C(CC)CC)c2n1 | inactive |  |
| COC(=O)c1cc(CN2CCN(C(=N)N)CC2)cc(C(=O)N2CCN(C(=O)c3ccc(C(=N)N)cc3)CC2)c1 | inactive |  |
| CC1=CC(=O)CC(C)(CO[C@@H]2O[C@H](CO)[C@@H](O)[C@H](O)[C@H]2O)C1(O)/C=C/C(C)=C/C(=O)O (stereo not given in full) | inactive |  |
| C=CC/C=C\C/C=C\CCCCCCCc1cccc(O)c1C(=O)O | inactive |  |
| CC(CC12CCCN1C(=O)C1CCCN1C2=O)OC(N)=O (stereo not given) | inactive |  |
| C/C1=C\CC[C@H](C)CCO[C@@H]2O[C@H](CO[C@@H]3OC[C@](O)(COC1=O)[C@H]3O)[C@@H](O)[C@H](O)[C@H]2O | inactive |  |
| CC1C(O)C(O)C2C(C(=O)OCCc3ccc(O)cc3)=COC(O[C@@H]3O[C@H](CO)[C@@H](O)[C@H](O)[C@H]3O)C12 (stereo not given in full) | inactive |  |
| CC1(C)CC[C@]2(C(=O)O)CC[C@]3(C)C(=CCC4[C@@]5(C)CC[C@H](O)C(C)(C)C5CC[C@]43C)C2C1 (stereo not given in full) | inactive |  |
| Cc1ccc(Sc2cncc3sc(C(N)=O)cc23)cc1 | inactive |  |
| COc1cc(C2c3cc(O)c(OC)cc3CC(CO)C2CO)ccc1O (stereo not given) | inactive |  |
| COc1ccc(CCC(=O)O)c(O[C@@H]2O[C@H](CO)[C@@H](O)[C@H](O)[C@H]2O)c1 | inactive |  |
| Cc1cc(-c2ncc(-c3cccnc3)cc2/C=C/c2ccccc2)cnc1-c1cccnc1 | inactive |  |
| O=C(/C=C/c1ccccc1)O[C@@H]1[C@@H](CO)O[C@@](CO)(O[C@H]2O[C@H](CO)[C@@H](O)[C@H](O)[C@H]2O)[C@H]1O | inactive |  |
| CC1(C)CC2C(O)C3=C(CC(C)(O)C2C1)C(=O)OC3 (stereo not given) | inactive |  |
| C[C@@H](NC(=O)C(=O)c1c[nH]c2ccc([N+](=O)[O-])cc12)c1ccccc1 | inactive |  |
| COC(=O)C[C@H]1C(C)(C)[C@H](OC(=O)C(C)C)[C@@]2(O)C(=O)[C@]1(C)C1CC[C@]3(C)C(CC(=O)O[C@H]3c3ccoc3)[C@]13O[C@@H]32 (stereo not given in full) | inactive |  |
| CC(=O)OC1(C)CC(O)C2(O)C=COC(OC3OC(CO)C(O)C(O)C3O)C12 (stereo not given) | inactive |  |
| COC(=O)c1cc(Br)cnc1N1CCC(NC2CCCCC2)C(O)C1 (stereo not given) | inactive |  |

| Structure (SMILES) | Potency | outcome |
| --- | --- | --- |
| C=C1CC[C@@H]2[C@@](C)(CO[C@@H]3O[C@H](CO)[C@@H](O)[C@H](O)[C@H]3O)[C@H](O)CC[C@@]2(C)[C@@H]1CC/C(C)=C/CO[C@@H]1O[C@H](CO)[C@@H](O)[C@H](O)[C@H]1O | inactive |  |
| Cn1nccc1-c1ccccc1Oc1ccc(S(=O)(=O)Nc2nccs2)cc1C#N | inactive |  |
| CC(c1ncncc1F)C(O)(Cn1cncn1)c1ccc(F)cc1F (stereo not given) | inactive |  |
| C[C@@H]1O[C@@H](O[C@@H]2[C@@H](O)[C@H](O[C@H]3CC[C@@]4(C)C(CC[C@]5(C)C4CC=C4[C@@H]6CC(C)(C)CC[C@]6(C(=O)O[C@@H]6O[C@H](CO)[C@@H](O)[C@H](O)[C@H]6O)CC[C@]45C)C3(C)C)O[C@H](C(=O)O)[C@H]2O)[C@H](O)[C@H](O)[C@H]1O (stereo not given in full) |  | inactive [at 9.27 µM] |
| COc1ccc(CCN(C)CCCOc2nsc(-c3ccccc3)n2)cc1OC | inactive |  |
| CN1CCc2cc(Cl)c(O)cc2[C@@H](c2cccc3c2OCC3)C1 | inactive |  |
| CC12CC(c3ccoc3)OC(=O)C1CCC1(C)C2CCC(O)C1(C)O (stereo not given) | inactive |  |
| C=CC1(C)CC2=CCC3C(C)(C(=O)O)CCCC3(C)C2CC1OC(C)=O (stereo not given) | inactive |  |
| COC1=Cc2c(nc3n(c2=O)C(C)C(=O)NC3(O)C(C)C)OC=C1 (stereo not given) | inactive |  |
| C[C@H](Oc1ccc(S(C)(=O)=O)cc1C(=O)N1CCN(c2ncc(C(F)(F)F)cc2F)CC1)C(F)(F)F | inactive |  |
| CC(C)=CCC(O)/C(C)=C/CO[C@@H]1O[C@H](CO)[C@@H](O)[C@H](O)[C@H]1O (stereo not given in full) | inactive |  |
| NCCOCCOCCNC(=O)Cc1ccc(Nc2nc(NCc3ccc(F)cc3)nc(NCC3CCCCC3)n2)cc1 | inactive |  |
| CC(=O)O[C@@H]1[C@H](O[C@@H]2O[C@@H](CO)[C@H](O)[C@H]2O)[C@@H](O[C@@H]2O[C@@H](C)[C@H](O[C@@H]3OC[C@@H](O)[C@H](O)[C@H]3O)[C@@H](O)[C@H]2O)[C@H](OC(=O)[C@]23CCC(C)(C)C[C@H]2C2=CCC4[C@@]5(C)CC[C@H](O[C@@H]6O[C@H](C(=O)O)[C@@H](O)[C@H](O)[C@H]6O[C@@H]6O[C@H](CO)[C@H](O)[C@H](O)[C@H]6O)[C@@](C)(C=O)C5CC[C@@]4(C)[C@]2(C)CC3)O[C@@H]1C (stereo not given in full) |  | inactive [at 9.27 µM] |
| C[C@@H]1CC[C@]2(C)C(C[C@@H](O)[C@H](O)[C@]23CO3)[C@@]1(C)CCc1ccoc1 (stereo not given in full) | inactive |  |
| C=C(C(=O)O)C1CC(O)C2(C)CCCC(C)(O)C2C1 (stereo not given) | inactive |  |
| CC(=O)N[C@@H](Cc1c[nH]c2ccccc12)C(=O)N[C@@H](CCC(=O)O)C(=O)N[C@@H](Cc1cnc[nH]1)C(=O)N[C@@H](CC(=O)O)C(=O)Nc1ccc2c(C(F)(F)F)cc(=O)oc2c1 (HELM PEPTIDE1{[ac].W.E.H.D.[O=c1cc(C(F)(F)F)c2ccc(N[*:1])cc2o1]}$$$$V2.0) | inactive |  |
| O=C(O)/C=C/c1ccc(O)c(O[C@@H]2O[C@H](CO)[C@@H](O)[C@H](O)[C@H]2O)c1 | inactive |  |
| COc1cc(NC(=O)c2cccc(-n3cc(NC(=O)Nc4cccc(C)c4)cn3)c2)cc(OC)c1OC | inactive |  |
| CC1(C)CC[C@]2(C(=O)O[C@@H]3O[C@H](CO)[C@@H](O)[C@H](O)[C@H]3O)CC[C@]3(C)C(=CCC4[C@@]5(C)C[C@@H](O)[C@H](O)[C@@](C)(CO)C5[C@H](O)C[C@]43C)C2[C@@H]1O (stereo not given in full) | inactive |  |
| Cc1ncc([N+](=O)[O-])n1C[C@H](O)CN1CCOCC1 | inactive |  |
